This is a sample that favours compounds with a hit; in the whole collection about 17% have one here.
DT40 TDP1 no CPT: qHTS for Inhibitors of human tyrosyl-DNA phosphodiesterase 1 (TDP1): qHTS in cells in absence of CPT | DT40 Tdp1-/- hTDP1 cells, no CPT, ATP luminescence, 48 h | Potency, µM (titrated, usually from 46.2 µM), inactives show at the highest dose activity change, negative = growth inhibition, actives largely listed as inhibitors | hit rate 15% among 420,000 | AID 686978, 2013; also: % is scaled to controls: 0 for no effect and ±100 for the full control effect; nearly all actives have a fitted effect of over 55% in size
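No-CPT arm: Tdp1-/-;hTDP1 DT40 cells (400/well) plus compounds, incubated ≥48 hr at 37 °C. Readout CellTiter-Glo luminescence.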
TDP1 cell CPT: qHTS for Inhibitors of human tyrosyl-DNA phosphodiesterase 1 (TDP1): qHTS in cells in presence of CPT. chicken DT40 Tdp1-/-;hTDP1 cells + 20 nM CPT, ATP luminescence, 48 h. Potency, µM (highest dose often 46.2 µM), for inactives: at the highest dose activity change, negative = growth inhibition, hits mostly inhibitors. hit rate 12% among 420,000. AID 686979, 2013; also: % is scaled to controls: 0 for no effect and ±100 for the full control effect; nearly all actives have a fitted effect of over 55% in size
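Chicken DT40 Tdp1-/- cells complemented with human TDP1, 400 cells/well, exposed to compounds plus 20 nM camptothecin for at least 48 h at 37 C; viability read as ATP content by CellTiter-Glo luminescence.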
HT1080 IDH1KD tx: qHTS for induction of synthetic lethality in tumor cells producing 2HG: qHTS for the HT-1080-IDH1KD cell line; HT-1080 IDH1 knockdown viability, ATP luminescence, 48 h; Potency, µM (series often up to 46.1 µM), inactives show top-dose activity, negative = toxicity, usual class: cytotoxic; hit rate 2% among 360,000;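 also: 0% = DMSO wells and -100% = cell-free medium wells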
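Viability of IDH1-knockdown HT-1080 fibrosarcoma cells was assessed by CellTiter-Glo after 48 h at 37 °C with titrated compound; concentration-effect curves were classified by fit quality and response size.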
HepG2 tox: qHTS for Inhibitors of TGF-b: Cytotox Counterscreen; HepG2 CAGA-GFP viability, ATP luminescence, 18 h; Potency, µM (doses to about 46.1 µM), for inactives: at the highest dose activity change, negative = cytotoxicity, most hits filed as cytotoxic; hit rate 0.76% among 410,000; AID 588856, 2011
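CellTiter-Glo luminescence gave cytotoxicity after 18 hours at 37 degrees C. The cells were HepG2 CAGA-GFP in 1% FBS DMEM, stimulated with 500 pg/mL TGF-beta after compound addition. %Activity was normalised to no-cell wells (complete cell-killing) and DMSO (no toxicity), and curves were fitted and classified.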
HT1080NT lethal: qHTS for induction of synthetic lethality in tumor cells producing 2HG: qHTS for the HT-1080-NT fibrosarcoma cell line; HT-1080-NT fibrosarcoma viability, CellTiter-Glo ATP luminescence, 48 h; Potency, µM (top dose mostly 46.1 µM), inactives show at the top dose activity, negative = less viability, hits mostly cytotoxic; hit rate 1.6% among 360,000;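 also: NT is the 2HG producing partner of a matched IDH1 knockdown line; 0% = DMSO-treated cells and -100% = media-only wells without cells; nearly all actives have a fitted effect of over 55% in size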
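750 cells/well, RPMI + 5% FBS; 2 h settle, compound pin-transfer, 48 h at 37 degrees C. CellTiter-Glo 10 min RT, luminescence. Normalized to DMSO and media-only wells.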
TGFb inhibitor: qHTS for Inhibitors of TGF-b; HepG2 CAGA-GFP TGF-b/SMAD3 reporter, GFP fluorescence, 18 h; TGF-beta stimulated, 500 pg/mL final; hit rate 1.2% among 410,000; Potency, µM (highest dose often 46.1 µM), without a hit: top-dose activity, negative = inhibition, usual class: inhibitors; also: % is scaled to controls: 0 for no effect and ±100 for the full control effect; nearly all actives have a fitted effect of over 65% in size
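GFP signal (ex488/em500-530) from TGF-beta-stimulated HEPG2 CAGA-GFP cells, 500 pg/mL final, 18 h at 37 degrees C in DMEM plus 1% FBS, normalized to unstimulated and DMSO-stimulated controls.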
* = called active by the depositor; ? = inconclusive; · = no result given; ! = not active in a repeat; [ ] = dose if it differs, or a comment. Calls follow the shape of the dose curve; as a rule, active = well fitted curve in the direction sought with a large enough effect; inconclusive = small, poorly fitted or top-dose-only effect, or another doubt; inactive = no such curve, though single readings can be large; an effect the other way counts as inactive or inconclusive. Potency is read from the fitted curve at half-maximal effect.

SMILES | DT40 TDP1 no CPT | TDP1 cell CPT | HT1080 IDH1KD tx | HepG2 tox | HT1080NT lethal | TGFb inhibitor
O=C(NCc1ccncc1)c1ccc(N2CCCC2)c([N+](=O)[O-])c1 | 18µM* | ? | 5% | 0% | -16% | 3%
OCCN1CCN(c2ncnc3c2ncn3[C@H]2CN(Cc3ccc(-c4ccccc4)cc3)C[C@@H](CO)O2)CC1 | 6.5µM* | 5.2µM* | ? | -34% | 21µM* | -6%
Cc1ccc(S(=O)(=O)N(CC(=O)Nc2ccc3c(c2)OCO3)c2ccc(C)c(Cl)c2)cc1 | ? | 16µM* | · | -31% | · | ?
Cc1nc2c(OCc3ccc(F)c(F)c3)cccn2c1N(C)C(=O)CCC1CCCC1 | 16µM* | ? | 18µM* | -34% | ? | ?
CCOC(=O)N1CCN(C(=O)CSCC(=O)N=c2sc3ccccc3n2C)CC1 | ? | 16µM* | 8% | -1% | 12% | -5%
CC1=C(C(=O)N2CCCCCC2)CC(CC(=O)NC2CC2)C(=O)N1Cc1ccccc1 (stereo not drawn) | 2% | 3% | 20% | 5% | 27% | 10%
Cc1ccc(/C=N/NC(=O)c2csc(C)c2)o1 | -10% | 6% | 6% | -25% | 3% | -6%
O=C(C1CCN(S(=O)(=O)c2cccc3nonc23)CC1)N1CCN(c2ccccc2)CC1 | 23µM* | ? | · | -9% | · | -15%
Cc1ccc2nc(Cl)c3cc(C(=O)NCCCN4CCC(C)CC4)sc3c2c1 | ? | ? | · | 2% | · | -6%
CCOC(=O)C1=CN(Cc2cccc(F)c2)S(=O)(=O)N(CC)C1c1ccc(Br)cc1F (stereo not drawn) | ? | ? | -9% | -46% | 1% | -22%
Cc1oc(-c2ccccc2Cl)nc1CSc1nc2c(c(=O)[nH]1)CCCC2 | 18µM* | 13µM* | -1% | 18% | 6% | 23%
CC(C)=CCN1CCN(Cc2cc(F)ccc2-n2nc(C)cc2C)CC1CCO (stereo not drawn) | -2% | 6% | 12% | 6% | 0% | 1%
CCCCSc1nnc(-c2ccccc2NC(C)=O)c(=O)[nH]1 | -18% | -1% | 23% | 0% | 1% | 11%
CC(C)C(c1nnnn1C(C)(C)C)N1CCN(c2cccc(Cl)c2)CC1 (stereo not drawn) | 13µM* | 18µM* | -7% | -4% | -3% | -23%
O=C(Nc1cccc(NC(=O)c2cccnc2)c1)c1ccccc1 | ? | -21% | 5% | 4% | 0% | -1%
CC(C)CNC(=S)N1CCN(c2nc(-c3ccc(Cl)cc3)cs2)CC1 | 16µM* | ? | ? | -40% | ? | ?
O=C(c1ccc(Cl)cc1)N1CCN(S(=O)(=O)/C=C/c2ccccc2)CC1 | 21µM* | ? | -2% | -2% | -3%[9.24 µM] | ?
CCN(c1ccccc1)c1nc(Cl)nc2c1cnn2C | 13µM* | ? | -1% | -19% | -3% | 25%
CCCNC(=O)CSc1nnc(NC(=O)C2CC(=O)N(c3ccccc3OC)C2)s1 (stereo not drawn) | 3% | -11% | 9% | 2% | -1% | 7%
COc1cccc(NC(=O)Cn2nnc(C(=O)Nc3cc(Cl)ccc3OC)c2N)c1 | ? | -1% | -9% | -6% | ? | 9%
O=C(COc1ccc(Cl)cc1)Nc1nnc(S(=O)(=O)N2CCc3ccccc32)s1 | 18µM* | ? | · | -31% | · | ?
CCOC(=O)C1=CC[C@@H](c2cc3ccc(OC)cc3n2C)N(S(=O)(=O)c2ccc(C)cc2)[C@H]1C(=O)OCC | ? | ? | 7% | 1% | ? | 1%
COc1ccc(S(=O)(=O)NC2CC(=O)N(c3ccc(C)c(C)c3)C2)cc1 (stereo not drawn) | 16µM* | ? | 1% | 8% | 2% | 3%
CCOC(=O)c1c(NC(=O)C(C)Sc2cn(CCNC(=O)c3ccccc3OC)c3ccccc23)sc2c1CCC2 (stereo not drawn) | 5.2µM* | 18µM* | · | -39% | · | ?
CC(C)(C)NC(=O)C(c1ccncc1)n1c(-c2ccc(C(F)(F)F)cc2)nc2ccccc21 (stereo not drawn) | ? | ? | 21µM* | · | ? | ·

Screens as filed in PubChem.
